{"source": "PubChem BioAssay (NCATS)", "note": "Records with an inconclusive call do not appear. A number with no mark means an inactive call. Activity calls are given as the source filed them. Calls come from the whole dose curve; as a rule, active = well fitted inhibition curve with a large enough effect; inconclusive = small, poorly fitted or top-dose-only effect; inactive = no such curve, though single readings can be large or run the other way. Where a SMILES comes first, the peptide text is derived from it. Bridges are numbered along the chain shown (N, C = ends). [ ]: non-standard residue; d: D form. The star is where a group is joined. X1 = CCC(C)C(N)C1=NC(C(=O)*)CS1; dOrn = NCCC[C@@H](N)C(=O)O"}
{"experiment": "qHTS to identify inhibitors of the type 1 interferon - major histocompatibility complex class I in skeletal muscle: primary screen against the NCATS Mechanism Interrogation Plate v5.0 (MIPE) Libary (AID 1347411); note: nearly all actives have a fitted effect of over 65% in size; note: potency is the fitted concentration of half-maximal effect;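 for activity change, negative = inhibition: plate controls were vehicle for no effect and reference inhibitor for full effect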", "settings": "iHSKM cells + IFN-b, HiBiT-tagged MHC-I luminescence, 24 h; series mostly up to 45.8 µM; activity change, negative = inhibition: at the top concentration", "from_the_text": "Assay Submitter (PI): Travis B. Kinder Ph.D. & James Inglese Ph.D.\nAssay Development and Screening Technology Laboratory (ADST)\nNational Center for Advancing Translational Sciences (NCATS), Rockville, MD\nNational Institute of Health (NIH), Bethesda, Maryland\nIdiopathic inflammatory myopathies, collectively referred to as myositis, are a group of rare autoimmune diseases characterized by skeletal muscle inflammation, weakness, and usually accompanied by systemic pathologies of the skin, lungs, or vasculature. Current immunosuppressive therapies and glucocorticoids are often not curative and are accompanied by harsh side effects, especially in children with juvenile myositis. We initiated a drug repurposing and development program to identify more targeted, less toxic therapeutics to treat myositis. Although its cause is not known, muscle from a subset of patients have an abundance of the inflammatory type 1 interferon (IFN) and a down-stream product major histocompatibility complex class I (MHC class I), which are both thought to contribute to damage and weakness. We conducted quantitative high throughput screening on 6,576 compounds (4,679 unique) through a series of cell-based assays to identify those that inhibit the IFN-stimulated expression of MHC class I in muscle precursor cells (myoblasts). The compound identification and evaluation strategy utilized a primary screen with reporter-tagged MHC class I in genome-engineered myoblasts, ATP content counter screen for viability, HLA-ABC immunofluorescence secondary screen, and HLA-B RT-qPCR tertiary screen.\nThe primary screen utilized CRISPR/Cas9 genome-engineering of immortalized human myoblasts, C25cl48, where a pro-luminescent reporter HiBit was fused to the C-terminus of endogenous MHC class I allele HLA-B*08:01 (HLA-B HiBit myoblasts). HiBit is an 11 amino acid fragment of NanoLuc luminescent reporter (Promega Corporation), and when complexed to the larger LgBit fragment, the reconstituted enzyme produces light in the presence of furimazine substrate (Schwinn et al., 2018). Briefly, HLA-B HiBit myoblasts were plated into 1536-well plates, treated with 4.0 ng/ml human IFN-beta and 2,480 compounds from the NCATS Mechanism Interrogation Plate v5.0 (MIPE5.0) in an 11-point, 1:3 titration with a high final concentration of 46 uM. After 24 hrs of treatment, cells were assayed by Nano-Glo HiBiT Lytic Detection System (Promega) and luminescence measured by a ViewLux 1430 Ultra HTS (Perkin Elmer).\nSchwinn MK, Machleidt T, Zimmerman K, Eggers CT, Dixon AS, Hurst R, Hall MP, Encell LP, Binkowski BF, Wood K V. 2018. CRISPR-Mediated Tagging of Endogenous Proteins with a Luminescent Peptide. ACS Chem Biol 13:467-474. doi:10.1021/acschembio.7b00549\nPROTOCOL TABLE (as described by Inglese et al., 2007)\nSEQUENCE No. (e.g., 1, 2, 3, etc.); […] (e.g., Cells, Incubation, Reagent, etc.); VALUE; DESCRIPTION\n1a; Cells; 5 uL; Use a Multidrop Combi (Thermo Scientific) to seed 300 cells/well into 24 Greiner 1536 well white/solid bottom, high base, TC plates in 5 ul/well of iHSKM growth medium (GM) without dexamethasone into columns 1+2. Add metal lids with gas-exchange holes\n1b; Cells; 5 uL; Use a Multidrop Combi (Thermo Scientific) to seed 300 cells/well into 24 Greiner 1536 well white/solid bottom, high base, TC plates in 5 ul/well of iHSKM GM without dexamethasone + 4 ng/ml IFN-b into columns 3 - 48. Add metal lids with gas-exchange holes\n2; Incubate; 1 hr; Incubate at 37 C, 5% CO2, 95% RH\n3; Compounds; 23 nl; Use Pin Tool (Wako) to transfer DMSO control, ruxolitinib IFN-b inhibitor control [High Concentration = 80 uM final, 16-pt, 1:2 in duplicate], and library compounds in DMSO\n4; Incubate; 24 hrs; Incubate at 37 C, 5% CO2, 95% RH\n5; Dispense; 2.5 ul; Use BioRAPTR FRD (Beckman Coulter) to add HiBit lytic reagent\n6; Incubate; 10 min; Incubate in the dark at ambient temperature for lysis\n7; Detector; 5 sec; Measure luminescence with ViewLux 1430 Ultra HTS (Perkin Elmer). […]"}
{"smiles": "CCCCN(CCCC)C(=O)CN1C[C@H](c2ccc3c(c2)OCO3)[C@@H](C(=O)O)[C@@H]1c1ccc(OC)cc1", "activity change, negative = inhibition": "-52.5%"}
{"smiles": "CCS(=O)(=O)N1CCC([C@@H](C)n2c(C)c(C(=O)NCc3c(OC)cc(C)[nH]c3=O)c3ccccc32)CC1", "activity change, negative = inhibition": "-9.93%"}
{"smiles": "O=C(O)C[C@H](O)C[C@H](O)/C=C/c1c(C2CC2)nc2ccccc2c1-c1ccc(F)cc1", "activity change, negative = inhibition": "-13.2%"}
{"smiles": "COc1ccc2cc(OCC3(C(=O)O)CN(C(=O)c4ccc(F)cc4)C3)ccc2c1", "activity change, negative = inhibition": "-24.2%"}
{"smiles": "O=C(NCC(=O)N1CC[C@H](NC2CCC(O)(c3ccc(-c4ncccn4)cn3)CC2)C1)c1cccc(C(F)(F)F)c1", "note": "(stereo not given in full)", "activity change, negative = inhibition": "4.63%"}
{"smiles": "CN1CC[C@@H](NC(=O)Nc2ccc(C#N)cc2)C[C@@H]1c1nc2ccccc2[nH]1", "activity change, negative = inhibition": "-15.2%"}
{"smiles": "O=C(c1ccc(NS(=O)(=O)c2cccc3cccnc23)cc1)N1CCN(CC2CC2)CC1", "activity change, negative = inhibition": "0.621%"}
{"smiles": "COc1cc2c(Nc3ccc(Cl)c(Cl)c3F)ncnc2cc1OCC1C[C@@H]2CN(C)C[C@@H]2C1", "note": "(stereo not given in full)", "Potency": "20.8 µM (active)"}
{"smiles": "C=C1CC[C@@H]2[C@](C)(CO)[C@H](O)CC[C@@]2(C)[C@@H]1C/C=C1/C(=O)OC[C@H]1O", "Potency": "11.7 µM (active)"}
{"smiles": "CCC(C)C(N)C1=NC(C(=O)N[C@@H](CC(C)C)C(=O)N[C@H](CCC(=O)O)C(=O)N[C@H](C(=O)N[C@H]2CCCCNC(=O)[C@H](CC(N)=O)NC(=O)[C@@H](CC(=O)O)NC(=O)[C@H](Cc3cnc[nH]3)NC(=O)[C@@H](Cc3ccccc3)NC(=O)[C@H]([C@@H](C)CC)NC(=O)[C@@H](CCCN)NC2=O)[C@@H](C)CC)CS1", "note": "(stereo not given in full) (X1-L[dE]IK[dOrn]I[dF]H[dD]N; lactam 4-C)", "activity change, negative = inhibition": "-0.235% [at 15.5 µM]"}
{"smiles": "CC(C)(O)CNc1nc(Nc2ccnc(C(F)(F)F)c2)nc(-c2cccc(C(F)(F)F)n2)n1", "activity change, negative = inhibition": "-26.3%"}
{"smiles": "Cc1nnc(C(C)C)n1C1CC2CCC(C1)N2CC[C@H](NC(=O)C1CCC(F)(F)CC1)c1ccccc1", "note": "(stereo not given in full)", "activity change, negative = inhibition": "-7.87%"}
{"smiles": "O=C(C1CC1)N1CC[C@@H](Cc2n[nH]c(=O)n2-c2ccc(-c3ccc4occc4c3)cc2)C1", "activity change, negative = inhibition": "-14.4%"}
{"smiles": "Cc1nn(C)c(COc2ccc(N3CCN(S(=O)(=O)N(C)C)CC3)cc2)c1-c1cccc2c(CCCOc3cccc4ccccc34)c(C(=O)O)n(CCN3CCOCC3)c12", "activity change, negative = inhibition": "-7.73%"}
{"smiles": "CN(NC(=O)CC(=O)NN(C)C(=S)c1ccccc1)C(=S)c1ccccc1", "activity change, negative = inhibition": "-17%"}
{"smiles": "CCOC(=O)c1ccnc(CNCC(=O)N(CC)CCN(C)C)c1", "activity change, negative = inhibition": "18.5%"}
{"smiles": "Cc1c(-c2ccnn2C)cc(C(=O)NCc2ccc(S(C)(=O)=O)cn2)c(=O)n1-c1cccc(C(F)(F)F)c1", "activity change, negative = inhibition": "-23.8%"}
{"smiles": "CCCCC(=O)OCC(=O)[C@]1(O)Cc2c(O)c3c(c(O)c2[C@@H](O[C@H]2C[C@H](NC(=O)C(F)(F)F)[C@H](O)[C@H](C)O2)C1)C(=O)c1c(OC)cccc1C3=O", "Potency": "10.4 µM (active)"}
{"smiles": "CN(C)C/C=C/C(=O)Nc1ccc(C(=O)Nc2cccc(Nc3ncc(Cl)c(-c4c[nH]c5ccccc45)n3)c2)cc1", "Potency": "0.294 µM (active)"}
{"smiles": "C[C@H]1CN(C[C@H](Cc2ccccc2)C(=O)NCC(=O)O)CC[C@@]1(C)c1cccc(O)c1", "activity change, negative = inhibition": "5.72%"}
{"smiles": "COc1ncc(-c2ccc3c(Nc4cc(Oc5cc(F)cc(F)c5)cc(C(=O)O)c4)c(S(=O)(=O)NC4CC4)cnc3c2)c(OC)n1", "activity change, negative = inhibition": "-7.57%"}
{"smiles": "O=C(O)c1cnn(-c2nc3cc(OC(F)(F)F)c(Cl)cc3[nH]2)c1", "activity change, negative = inhibition": "-28.6%"}
{"smiles": "O=C(O)c1ccc(CCCc2ccc(OCCc3ccc(F)cc3)cc2)o1", "activity change, negative = inhibition": "-12.4%"}
{"smiles": "CC1(C)O[C@@H]2C[C@H]3[C@@H]4CCC5=CC(=O)C=C[C@]5(C)[C@H]4[C@@H](O)C[C@]3(C)[C@]2(C(=O)CO)O1", "activity change, negative = inhibition": "-29.6%"}
{"smiles": "CCOc1cc2ncc(C#N)c(Nc3ccc(OCc4ccccn4)c(Cl)c3)c2cc1NC(=O)/C=C/CN(C)C", "Potency": "4.66 µM (active)"}
{"smiles": "CC(=O)c1cnc2ccc(-c3cc(Cl)c(O)c(Cl)c3)nc2c1NC1CCC(CN(C)C)CC1", "note": "(stereo not given)", "Potency": "0.151 µM (active)"}
{"smiles": "Nc1ccn([C@@H]2C(F)=C(CO)[C@@H](O)[C@H]2O)c(=O)n1", "activity change, negative = inhibition": "-14.7%"}
{"smiles": "CC1=C(/C=C/C(C)=C/C=C/C(C)=C/C=C/C=C(C)/C=C/C=C(C)/C=C/C2=C(C)CCCC2(C)C)C(C)(C)CCC1", "activity change, negative = inhibition": "-1.87%"}
{"smiles": "CN1C(=O)N[C@@H](Cc2c[nH]c3c(Cl)cccc23)C1=O", "activity change, negative = inhibition": "-6.96%"}
{"smiles": "C[C@H]1[C@H](C)CC[C@]2(C(=O)O)CC[C@]3(C)C(=CC[C@@H]4[C@@]5(C)C[C@@H](O)[C@H](O)[C@@](C)(CO)[C@@H]5CC[C@]43C)[C@H]12", "activity change, negative = inhibition": "-1.29%"}
{"smiles": "CCN(c1cc(C#CCN2CCOCC2)cc(C(=O)NCc2c(C)cc(C)[nH]c2=O)c1C)C1CCC(N(C)CCOC)CC1", "note": "(stereo not given)", "activity change, negative = inhibition": "-11.2%"}
{"smiles": "CCNC(=O)CCC/C=C\\C[C@@H]1[C@@H](/C=C/C(O)CCc2ccccc2)[C@@H](O)C[C@@H]1O", "note": "(stereo not given in full)", "activity change, negative = inhibition": "3.09%"}
{"smiles": "OC[C@H]1O[C@@H](n2cnc3c2NC=NC[C@H]3O)C[C@@H]1O", "activity change, negative = inhibition": "-1.69%"}
{"smiles": "CC(C)N(C[C@H]1O[C@@H](n2cnc3c(N)ncnc32)[C@H](O)[C@@H]1O)C1CC(CCc2nc3ccc(C(C)(C)C)cc3[nH]2)C1", "note": "(stereo not given in full)", "activity change, negative = inhibition": "-5.21%"}
{"smiles": "OC[C@H]1O[C@@H](Oc2cc(O)cc(/C=C/c3ccc(O)cc3)c2)[C@H](O)[C@@H](O)[C@@H]1O", "activity change, negative = inhibition": "2.34%"}
{"smiles": "COc1cc2c(cc1O)CCN[C@]21CS[C@@H]2c3c(OC(C)=O)c(C)c4c(c3[C@H](COC1=O)N1[C@@H]2[C@H]2c3c(cc(C)c(OC)c3O)C[C@@H]([C@@H]1O)N2C)OCO4", "Potency": "0.0848 µM (active)"}
{"smiles": "CON(C)C(=O)N1N=C(c2cc(F)ccc2F)S[C@@]1(CCCN)c1ccccc1", "activity change, negative = inhibition": "-13.5%"}
{"smiles": "CNc1nc(Nc2cnn([C@H]3CCN(C4COC4)C[C@@H]3F)c2Cl)ncc1C(F)(F)F", "activity change, negative = inhibition": "-30%"}
{"smiles": "NS(=O)(=O)NCCNc1nonc1C(=Nc1ccc(F)c(Br)c1)NO", "activity change, negative = inhibition": "-13.2%"}
{"smiles": "NC1CCC(N[C@@H]2C[C@H]2c2ccccc2)CC1", "note": "(stereo not given in full)", "activity change, negative = inhibition": "14.9%"}
